Drawing on PubChem BioAssay (NCI), this text covers growth for 38 compounds.

This is part of a sample that, as a whole, favours compounds with a hit. Of some 83,000 tested, about 20% had one in any assay.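 Growth was measured after 48 h exposure to one concentration of compound in 96-well plates. Values under 10 count as active.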 A number with no mark means an inactive call. Activity calls are given as the source filed them.

One assay deals with A549/ATCC NSCLC. Nature of the assay: NCI-60 one-dose screen, 48 h (100 = growth as untreated, 0 = no growth, -100 = all killed). The note with it: 10 µM unless noted.
For the compound `c1ccc2[nH]c(-c3ccc(Nc4nc(N5CCCC5)nc5[nH]ncc45)cc3)nc2c1`, the growth is -42.4% (active).
The same measure, in the same setting: then `COc1cc2c(cc1-c1c(C)noc1C)ncc1nc(C3CCOCC3)n([C@H](C)COC(F)F)c12`, with 36.2%.
The same measure, in the same setting: then `c1csc(C2=NN3C(C2)c2ccccc2OC3c2ccncc2)c1` (stereo unspecified), with 96.2%; and `O=C(/C=C/C=C/c1ccc2c(c1)OCO2)N/N=C\c1ccc(O)cc1O`, with 36.1%; and `Fc1ccc2[nH]cc(SSc3c[nH]c4ccc(F)cc34)c2c1`, with 19.3%.
On the same count and under the same terms, in the case of `Cc1cc(C)nc(SC2=C(Nc3cc(Cl)ccc3O)C(=O)N(Cc3ccccc3)C2=O)n1` it was 46.6% [30 µM]; in that of `CC(C)(C)N1CCC1CN` (stereo unspecified), 104%.
For the compound `COc1cc(-c2nc3ccccc3[nH]2)ccc1OCC(=O)N=Nc1c(O)[nH]c2ccc(Cl)cc12`, the growth is 35.6%.
On the same count and under the same terms, in the case of `CSc1nc(-c2cccc(NC(=O)CCl)c2)c(C#N)c(=O)n1C` it was 86.3%.
Take `Cc1nc2ccccc2n1C(=O)C[C@@H]1NC(=S)NC1=O`: the growth was 93.1%.
On the same count and under the same terms, in the case of `COc1ccc(/C=N/C2=C(C#N)C(c3ccc(N(C)C)cc3)c3ccc4ccccc4c3O2)cc1` (stereo unspecified) it was 64.9%.
Still for that read-out and setting: then `COc1cccc(NC(=O)c2sc3nc(C)c(C(C)=O)cc3c2N)c1`, with 20.5%.
Same read-out and setting: in the case of `O=C1CC[C@H](c2ccc(O)c3c2C(=O)[C@@H]2O[C@@H]2C3=O)c2cccc(O)c21` it was 87.2%; in that of `C=C(C)C1CC(O)C2(C)CCCC3C2C1CC(C)C3(C)CC/C(C)=C/C(O)C1CCC(=O)c2c(OC)cc(OC)cc21` (stereo unspecified), 30.8%; in that of `Clc1ccc2c(NCCCNc3nc(-n4ccnc4)nc4ccccc34)ccnc2c1`, 92.3%.
Take `c1ccc(CCNc2ncnc3[nH]ncc23)cc1`: the growth was 92.4%.
The same measure, in the same setting: in the case of `CC[C@]1(O)C[C@@H]2CN(CCc3c([nH]c4ccccc34)[C@@](C(=O)OC)(c3cc4c(cc3OC)N(C)[C@H]3[C@@](O)(C(N)=O)[C@H](O)[C@]5(CC)[C@@H]6C[C@@H]6CN6CC[C@]43[C@@H]65)C2)C1` it was 12.7%; in that of `Cc1ccc(-c2onc3c(=O)[nH]nc(-c4ccccc4)c23)cc1`, 31.5%.
As to `Cc1cc(N2CCCCC2)nc(NC2CCCC(Nc3ccnc4cc(Cl)ccc34)C2)n1` (stereo unspecified), the growth is -23.7% (active).
On to `COc1cc2nc(N3CCCC3)nc(NCCc3ccccc3)c2cc1OC`, for which the growth is 18.5%.
Still for that read-out and setting: in the case of `O=C(COc1ccc(/C=C2\CSc3ccccc3C2=O)cc1)Nc1nccs1` it was 100%; in that of `Oc1cccc(-c2nc(N3CCOCC3)c3c4c(sc3n2)CCCC4)c1`, 51.7%.
With `COc1ccc(/C=C2\Oc3cc(OCCCCN4CCCC4)ccc3C2=O)cc1`, the growth was 79.3%.
On the same count and under the same terms, in the case of `Brc1ccc(-c2csc(Nc3ccccn3)n2)cc1` it was 91.3%.
As to `Cc1ccc2c(C(C[N+](=O)[O-])c3ccccc3)c(-c3ccccc3)[nH]c2c1` (stereo unspecified), the growth is 28.6% [9.5 µM].
As to `Nc1ccc(-c2cc3c(Nc4ccc(Oc5cccc(C(F)(F)F)c5)c(Cl)c4)ncnc3s2)cc1`, the growth is 51.4%.
As for `COc1ccc(C(=S)N2CCN(c3cccc(Cl)c3)CC2)cc1`, the growth is 91.7%.
Consider `O=C(CCCCC(=O)N/N=C\c1ccccc1O)N/N=C\c1ccccc1O`, for which the growth is 48.9%.
The same measure, in the same setting: in the case of `CN1C(=O)C2(SCC(C(=O)NCc3ccccc3)N2C(=O)C2CCCCC2)c2ccccc21` (stereo unspecified) it was 93.6%.
The same measure, in the same setting: then `O=C(C(=O)c1ccc2c(c1)OCO2)c1ccc2c(c1)OCO2`, with 99.1%; and `C=C1C(=O)O[C@H]2[C@H]1CC/C(COC(=O)NCc1ccc(OC)c(OC)c1)=C\CC[C@@]1(C)O[C@@H]21`, with 97.9%.
On the same count and under the same terms, then `CCNc1ncnc2c1cnn2C1CCCO1` (stereo unspecified), with 95.4%.
Consider `COc1ccc2c(c1)c(-c1nonc1-c1cn(C)c3ccccc13)cn2C`, for which the growth was 30.3%.
`Nc1ccc(S(=O)(=O)O)c2ccc(N=Nc3ccc(N=Nc4ccc(S(=O)(=O)O)cc4)c4ccccc34)c(O)c12`: the growth was 99.8%.
On the same count and under the same terms, then `CCOc1ccc(C(C)=O)cc1NC(=O)c1cccc(-c2nnn(CC)n2)c1`, with 45%.
Still for that read-out and setting: in the case of `O=C1CSC(=S)N1CCc1ccc(O)cc1` it was 96.7%; in that of `COC(=O)c1ccc2oc(NC(=O)c3ccc(Nc4ccc([N+](=O)[O-])cc4C)c([N+](=O)[O-])c3)nc2c1`, 100%; in that of `CC(C)n1c(/C=C/[C@@H](O)C[C@@H](O)CC(=O)O)c(-c2ccc(F)cc2)c2ccccc21`, 61.3%.

In another assay the test system is 786-0 renal. Described as above. The note with it: 10 µM unless noted.
As to `c1ccc2[nH]c(-c3ccc(Nc4nc(N5CCCC5)nc5[nH]ncc45)cc3)nc2c1`, the growth is -92.4% (active).
As for `COc1cc2c(cc1-c1c(C)noc1C)ncc1nc(C3CCOCC3)n([C@H](C)COC(F)F)c12`, the growth was 48%.
On to `c1csc(C2=NN3C(C2)c2ccccc2OC3c2ccncc2)c1` (stereo unspecified), for which the growth is 98.7%.
On the same count and under the same terms, then `O=C(/C=C/C=C/c1ccc2c(c1)OCO2)N/N=C\c1ccc(O)cc1O`, with 29%.
The same measure, in the same setting: in the case of `Fc1ccc2[nH]cc(SSc3c[nH]c4ccc(F)cc34)c2c1` it was 60.8%.
Same read-out and setting: in the case of `Cc1cc(C)nc(SC2=C(Nc3cc(Cl)ccc3O)C(=O)N(Cc3ccccc3)C2=O)n1` it was 83.4% [30 µM]; in that of `CC(C)(C)N1CCC1CN` (stereo unspecified), 96.4%.
Consider `COc1cc(-c2nc3ccccc3[nH]2)ccc1OCC(=O)N=Nc1c(O)[nH]c2ccc(Cl)cc12`, for which the growth is -79.9% (active).
Consider `CSc1nc(-c2cccc(NC(=O)CCl)c2)c(C#N)c(=O)n1C`, for which the growth was 53%.
`Cc1nc2ccccc2n1C(=O)C[C@@H]1NC(=S)NC1=O`: the growth was 101%.
Still for that read-out and setting: then `COc1ccc(/C=N/C2=C(C#N)C(c3ccc(N(C)C)cc3)c3ccc4ccccc4c3O2)cc1` (stereo unspecified), with 83.1%.
Same read-out and setting: in the case of `COc1cccc(NC(=O)c2sc3nc(C)c(C(C)=O)cc3c2N)c1` it was 58.5%; in that of `O=C1CC[C@H](c2ccc(O)c3c2C(=O)[C@@H]2O[C@@H]2C3=O)c2cccc(O)c21`, 44.8%.
`C=C(C)C1CC(O)C2(C)CCCC3C2C1CC(C)C3(C)CC/C(C)=C/C(O)C1CCC(=O)c2c(OC)cc(OC)cc21` (stereo unspecified): the growth was 58%.
`Clc1ccc2c(NCCCNc3nc(-n4ccnc4)nc4ccccc34)ccnc2c1`: the growth was 77.6%.
Still for that read-out and setting: then `c1ccc(CCNc2ncnc3[nH]ncc23)cc1`, with 96.4%.
On the same count and under the same terms, in the case of `CC[C@]1(O)C[C@@H]2CN(CCc3c([nH]c4ccccc34)[C@@](C(=O)OC)(c3cc4c(cc3OC)N(C)[C@H]3[C@@](O)(C(N)=O)[C@H](O)[C@]5(CC)[C@@H]6C[C@@H]6CN6CC[C@]43[C@@H]65)C2)C1` it was 18%; in that of `Cc1ccc(-c2onc3c(=O)[nH]nc(-c4ccccc4)c23)cc1`, 37.1%; in that of `Cc1cc(N2CCCCC2)nc(NC2CCCC(Nc3ccnc4cc(Cl)ccc34)C2)n1` (stereo unspecified), -96% (active).
The same measure, in the same setting: then `COc1cc2nc(N3CCCC3)nc(NCCc3ccccc3)c2cc1OC`, with 81.5%; and `O=C(COc1ccc(/C=C2\CSc3ccccc3C2=O)cc1)Nc1nccs1`, with 95.7%.
On to `Oc1cccc(-c2nc(N3CCOCC3)c3c4c(sc3n2)CCCC4)c1`, for which the growth is 96.7%.
For `COc1ccc(/C=C2\Oc3cc(OCCCCN4CCCC4)ccc3C2=O)cc1`, the growth was 85.2%.
For the compound `Brc1ccc(-c2csc(Nc3ccccn3)n2)cc1`, the growth is 88.5%.
The same measure, in the same setting: in the case of `Cc1ccc2c(C(C[N+](=O)[O-])c3ccccc3)c(-c3ccccc3)[nH]c2c1` (stereo unspecified) it was 30.8% [9.5 µM]; in that of `Nc1ccc(-c2cc3c(Nc4ccc(Oc5cccc(C(F)(F)F)c5)c(Cl)c4)ncnc3s2)cc1`, 73.9%.
`COc1ccc(C(=S)N2CCN(c3cccc(Cl)c3)CC2)cc1`: the growth was 97.1%.
Take `O=C(CCCCC(=O)N/N=C\c1ccccc1O)N/N=C\c1ccccc1O`: the growth was 19.6%.
As to `CN1C(=O)C2(SCC(C(=O)NCc3ccccc3)N2C(=O)C2CCCCC2)c2ccccc21` (stereo unspecified), the growth was 101%.
The same measure, in the same setting: then `O=C(C(=O)c1ccc2c(c1)OCO2)c1ccc2c(c1)OCO2`, with 109%.
For `C=C1C(=O)O[C@H]2[C@H]1CC/C(COC(=O)NCc1ccc(OC)c(OC)c1)=C\CC[C@@]1(C)O[C@@H]21`, the growth is 81.6%.
For `CCNc1ncnc2c1cnn2C1CCCO1` (stereo unspecified), the growth was 109%.
Same read-out and setting: then `COc1ccc2c(c1)c(-c1nonc1-c1cn(C)c3ccccc13)cn2C`, with 44.2%.
Still for that read-out and setting: in the case of `Nc1ccc(S(=O)(=O)O)c2ccc(N=Nc3ccc(N=Nc4ccc(S(=O)(=O)O)cc4)c4ccccc34)c(O)c12` it was 102%; in that of `CCOc1ccc(C(C)=O)cc1NC(=O)c1cccc(-c2nnn(CC)n2)c1`, 35.5%; in that of `O=C1CSC(=S)N1CCc1ccc(O)cc1`, 40%.
Turning to `COC(=O)c1ccc2oc(NC(=O)c3ccc(Nc4ccc([N+](=O)[O-])cc4C)c([N+](=O)[O-])c3)nc2c1`, the growth was 99.8%.
On the same count and under the same terms, then `CC(C)n1c(/C=C/[C@@H](O)C[C@@H](O)CC(=O)O)c(-c2ccc(F)cc2)c2ccccc21`, with 64%.
